Test results reported in publication PMC5540273 (PLoS ONE, 2017).

System: CAMK1G
Conditions: concentration: 1 μM, replicates: in singlicate; n = 1
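Also: KINOMEscan kinase panel screen.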

Row | Structure (SMILES) | %Inh [%]
1 | CN1C(=O)C(Nc2ccc(Cl)c(C(=O)O)c2)=C(c2ccc(Cl)cc2)C1=O [SB-404290] | 100
2 | Cc1cccc(-c2nc(-c3ccc(S(C)(=O)=O)cc3)sc2-c2ccnc(NCCc3ccccc3)c2)c1 | 16
3 | COc1cccc(-c2cc(-c3c[nH]nc3-c3ccccn3)ccn2)c1 [GW680338] | 0
4 | Cl.NC(=O)c1cccc(Nc2nccc(Nc3ccc(Oc4cccc(Cl)c4)c(Cl)c3)n2)c1 [GW659008] | 9
5 | Cn1ccc2ncnc(Oc3ccc(NC(=O)Nc4ccccc4)cc3)c21 | 22
6 | Cc1ccc(C(=O)Nc2ccc(Nc3ccnc4cc(-c5ccccn5)ccc34)cc2O)cc1.Cl [GW440146] | 0
7 | Cc1c(O)cccc1Nc1ccnc2ccc(C(F)(F)F)cc12.Cl [GW466413] | 0
8 | CC(C)(C)c1ccc(C(=O)Nc2cn3cc(-c4cccnc4)ccc3n2)cc1 | 12
9 | CC1=C(C(=O)Nc2cc3cn[nH]c3cc2F)C(c2ccc(C(F)(F)F)cc2)CC(=O)N1 (centres unmarked) [GSK429286] | 0
10 | Cl.c1ccc(-c2n[nH]cc2-c2ccnc(-c3ccc(CN4CCOCC4)cc3)c2)nc1 [GW776245] | 0
11 | Cc1cccc(-c2cc(Nc3ccncc3)c3ccccc3n2)n1 [GSK223675] | 6
12 | Cc1cccc(-c2nc(Nc3ccncc3)c3ccccc3n2)n1 [GW855857] | 0
13 | COc1ccc2nc(-c3cccc(C)n3)nc(Nc3ccncc3)c2c1 [GSK204919] | 0
14 | COc1ccc(C2=C(Nc3cccc(C(=O)O)c3)C(=O)NC2=O)cc1 [SB-390765] | 0
15 | COc1ccc(Nc2nccc(-c3cccc(NC(=O)c4cc5cc(F)ccc5[nH]4)c3)n2)cc1 [GSK1229782] | 13
16 | CCCc1ccc(S(=O)(=O)NC2CCN(c3ccnc(Nc4ccc(F)cc4)n3)C2)cc1 (centres unmarked) [GSK1379715] | 0
17 | CC(=O)Nc1nc2cnc(Nc3cc(NC(=O)c4cccc(CCC#N)c4)ccc3C)nc2s1 | 0

Row | Structure (SMILES) | %Inh [%]
18 | Cc1ccc(NC(=O)Nc2cc(C(C)(C)C)nn2-c2ccccc2)cc1 [GSK1014915] | 0
19 | Cc1cccc(-c2nc(Nc3ccc4[nH]ncc4c3)c3ccccc3n2)n1 [GW857175] | 0
20 | Cc1cccc(-c2nc(C)cc(Nc3ccncc3)n2)n1 [GSK257997] | 99.4
21 | CS(=O)(=O)c1ccc(-c2nc3n(c2-c2ccncc2)CCC3)cc1 [SKF-105942] | 14
22 | O=C(Nc1ccc2c(c1)OCO2)NC1CCN(c2ccnc(Nc3ccc(F)cc3)n2)C1 (centres unmarked) [GSK1379724] | 23
23 | O=c1cc(N2CCOCC2)nc2n(Cc3cccc(Cl)c3Cl)ccn12 [GSK2286295] | 0
24 | COC(=O)c1c(-c2ccccc2)c2cc(OC)ccc2c(=O)n1Cc1ccccc1 | 20
25 | O=C(Nc1ccccc1)Nc1cccc(Oc2ccc3nccn3n2)c1 | 0
26 | Fc1cc(Cl)ccc1Nc1ccnc2cc(I)ccc12 [GW551191] | 0
27 | Cc1ccc(NC(=O)Nc2cccc(Cl)c2)cc1-c1ccc(C(=O)Nc2ccncc2)cc1 [GSK1398468] | 0
28 | O=C(O)COc1ncnc2cc(-c3ccc4[nH]ncc4c3)sc12 | 31
29 | Cn1ccc2ncnc(Oc3cccc(C(=O)Nc4ccccc4)c3)c21 | 17
30 | Cc1ccccc1-n1cnc2c(N)ncnc21 [SKF-97510] | 0
31 | COc1cc2ncnc(Nc3ccc4nc(-c5ccccc5)[nH]c4c3)c2cc1OC.Cl [GW282450] | 0
32 | Cl.O=C(Nc1cccc(-c2nn3ncccc3c2-c2ccnc(Nc3cccnc3)n2)c1)c1c(F)cccc1F [GSK312879] | 0
33 | NC(=O)c1nnc2ccccc2c1N | 7
34 | CN(C)CCN(C)C(=O)c1cc(-c2ccncc2)c(-c2ccc(Cl)c(O)c2)o1.Cl.Cl [SB-710397] | 0

System: CAMK1
Conditions: concentration: 1 μM, replicates: in singlicate; n = 1

Row | Structure (SMILES) | %Inh [%]
35 | CN1C(=O)C(Nc2ccc(Cl)c(C(=O)O)c2)=C(c2ccc(Cl)cc2)C1=O [SB-404290] | 22
36 | Cc1cccc(-c2nc(-c3ccc(S(C)(=O)=O)cc3)sc2-c2ccnc(NCCc3ccccc3)c2)c1 | 31
37 | COc1cccc(-c2cc(-c3c[nH]nc3-c3ccccn3)ccn2)c1 [GW680338] | 0
38 | Cl.NC(=O)c1cccc(Nc2nccc(Nc3ccc(Oc4cccc(Cl)c4)c(Cl)c3)n2)c1 [GW659008] | 25
39 | Cn1ccc2ncnc(Oc3ccc(NC(=O)Nc4ccccc4)cc3)c21 | 0
40 | Cc1ccc(C(=O)Nc2ccc(Nc3ccnc4cc(-c5ccccn5)ccc34)cc2O)cc1.Cl [GW440146] | 39
41 | Cc1c(O)cccc1Nc1ccnc2ccc(C(F)(F)F)cc12.Cl [GW466413] | 1
42 | CC(C)(C)c1ccc(C(=O)Nc2cn3cc(-c4cccnc4)ccc3n2)cc1 | 4
43 | CC1=C(C(=O)Nc2cc3cn[nH]c3cc2F)C(c2ccc(C(F)(F)F)cc2)CC(=O)N1 (centres unmarked) [GSK429286] | 0
44 | Cl.c1ccc(-c2n[nH]cc2-c2ccnc(-c3ccc(CN4CCOCC4)cc3)c2)nc1 [GW776245] | 22
45 | Cc1cccc(-c2cc(Nc3ccncc3)c3ccccc3n2)n1 [GSK223675] | 17
46 | Cc1cccc(-c2nc(Nc3ccncc3)c3ccccc3n2)n1 [GW855857] | 0
47 | COc1ccc2nc(-c3cccc(C)n3)nc(Nc3ccncc3)c2c1 [GSK204919] | 5
48 | COc1ccc(C2=C(Nc3cccc(C(=O)O)c3)C(=O)NC2=O)cc1 [SB-390765] | 23
49 | COc1ccc(Nc2nccc(-c3cccc(NC(=O)c4cc5cc(F)ccc5[nH]4)c3)n2)cc1 [GSK1229782] | 36
50 | CCCc1ccc(S(=O)(=O)NC2CCN(c3ccnc(Nc4ccc(F)cc4)n3)C2)cc1 (centres unmarked) [GSK1379715] | 0
51 | CC(=O)Nc1nc2cnc(Nc3cc(NC(=O)c4cccc(CCC#N)c4)ccc3C)nc2s1 | 25

Row | Structure (SMILES) | %Inh [%]
52 | Cc1ccc(NC(=O)Nc2cc(C(C)(C)C)nn2-c2ccccc2)cc1 [GSK1014915] | 0
53 | Cc1cccc(-c2nc(Nc3ccc4[nH]ncc4c3)c3ccccc3n2)n1 [GW857175] | 0
54 | Cc1cccc(-c2nc(C)cc(Nc3ccncc3)n2)n1 [GSK257997] | 10
55 | CS(=O)(=O)c1ccc(-c2nc3n(c2-c2ccncc2)CCC3)cc1 [SKF-105942] | 8
56 | O=C(Nc1ccc2c(c1)OCO2)NC1CCN(c2ccnc(Nc3ccc(F)cc3)n2)C1 (centres unmarked) [GSK1379724] | 35
57 | O=c1cc(N2CCOCC2)nc2n(Cc3cccc(Cl)c3Cl)ccn12 [GSK2286295] | 14
58 | COC(=O)c1c(-c2ccccc2)c2cc(OC)ccc2c(=O)n1Cc1ccccc1 | 19
59 | O=C(Nc1ccccc1)Nc1cccc(Oc2ccc3nccn3n2)c1 | 0
60 | Fc1cc(Cl)ccc1Nc1ccnc2cc(I)ccc12 [GW551191] | 0
61 | Cc1ccc(NC(=O)Nc2cccc(Cl)c2)cc1-c1ccc(C(=O)Nc2ccncc2)cc1 [GSK1398468] | 7
62 | O=C(O)COc1ncnc2cc(-c3ccc4[nH]ncc4c3)sc12 | 0
63 | Cn1ccc2ncnc(Oc3cccc(C(=O)Nc4ccccc4)c3)c21 | 29
64 | Cc1ccccc1-n1cnc2c(N)ncnc21 [SKF-97510] | 0
65 | COc1cc2ncnc(Nc3ccc4nc(-c5ccccc5)[nH]c4c3)c2cc1OC.Cl [GW282450] | 29
66 | Cl.O=C(Nc1cccc(-c2nn3ncccc3c2-c2ccnc(Nc3cccnc3)n2)c1)c1c(F)cccc1F [GSK312879] | 8
67 | NC(=O)c1nnc2ccccc2c1N | 14
68 | CN(C)CCN(C)C(=O)c1cc(-c2ccncc2)c(-c2ccc(Cl)c(O)c2)o1.Cl.Cl [SB-710397] | 10
